# A selection: hits, their analogues and other compounds. The true share with any hit is near 14%.
# USP30 block = inhibitors of human USP30 deubiquitinase. inhibition, % at 25 µM. 47,000 compounds, 5.3% hits. purified USP30, Ub-rhodamine cleavage fluorescence. AID 1645860. Q70CQ3
# USP28 inh = inhibitors of human USP28 deubiquitinase; Q96RU2; purified USP28, Ub-rhodamine cleavage fluorescence, 30 min; inhibition, % at 25 µM; 47,000 compounds, 3% hits; AID 1645857
# Target sequence (Q96RU2 whole entry, looked up): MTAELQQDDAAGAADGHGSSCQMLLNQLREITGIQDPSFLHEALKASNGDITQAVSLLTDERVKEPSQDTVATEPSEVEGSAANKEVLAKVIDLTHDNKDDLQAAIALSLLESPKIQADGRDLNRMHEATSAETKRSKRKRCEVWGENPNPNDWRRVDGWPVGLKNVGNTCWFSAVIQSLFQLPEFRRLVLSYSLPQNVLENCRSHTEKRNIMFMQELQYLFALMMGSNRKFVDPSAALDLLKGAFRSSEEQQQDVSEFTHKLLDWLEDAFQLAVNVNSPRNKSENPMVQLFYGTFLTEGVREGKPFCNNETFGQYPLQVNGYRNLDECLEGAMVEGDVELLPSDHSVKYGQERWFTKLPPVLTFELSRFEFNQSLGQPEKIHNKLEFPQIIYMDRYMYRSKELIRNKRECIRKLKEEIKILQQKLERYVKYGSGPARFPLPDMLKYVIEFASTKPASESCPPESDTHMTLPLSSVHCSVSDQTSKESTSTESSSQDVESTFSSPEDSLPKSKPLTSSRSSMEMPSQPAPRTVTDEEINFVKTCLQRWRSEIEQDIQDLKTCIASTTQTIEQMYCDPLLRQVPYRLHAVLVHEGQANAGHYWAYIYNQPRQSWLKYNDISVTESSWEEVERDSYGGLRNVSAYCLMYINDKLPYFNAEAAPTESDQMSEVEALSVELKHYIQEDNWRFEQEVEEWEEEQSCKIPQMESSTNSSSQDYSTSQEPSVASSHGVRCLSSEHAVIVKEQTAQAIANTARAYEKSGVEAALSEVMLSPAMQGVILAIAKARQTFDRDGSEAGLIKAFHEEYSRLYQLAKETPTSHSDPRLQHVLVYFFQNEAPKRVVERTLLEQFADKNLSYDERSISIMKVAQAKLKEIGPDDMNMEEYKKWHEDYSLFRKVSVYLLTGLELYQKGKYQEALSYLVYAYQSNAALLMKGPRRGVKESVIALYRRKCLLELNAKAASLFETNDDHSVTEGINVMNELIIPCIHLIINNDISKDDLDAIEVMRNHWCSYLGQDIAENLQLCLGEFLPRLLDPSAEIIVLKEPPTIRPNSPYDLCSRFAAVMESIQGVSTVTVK
# USP10 inh = blocks human USP10 ubiquitin-rhodamine cleavage. 47,000 compounds, 1.1% hits. inhibition, % at 20 µM. Q14694. purified USP10, Ub-rhodamine fluorescence, 60 min
# USP17 inh = human USP17-like deubiquitinase inhibition; AID 1645855; purified USP17, Ub-rhodamine cleavage fluorescence, 3 h; inhibition, % at 50 µM; A8MUK1; 47,000 compounds, 6.5% hits
# USP8 block = human USP8 deubiquitinase inhibition. P40818. purified USP8, Ub-rhodamine cleavage fluorescence, 30 min. inhibition, % at 20 µM. 47,000 compounds, 4.2% hits. AID 1645853
# The depositor's hits bear a star; i = inactive; nt = not tested or not shown. Cut-off read from the data, not from the text of the source: active = inhibition above about 30%; inactive = the rest.
SMILES,USP30 block,USP28 inh,USP10 inh,USP17 inh,USP8 block
O=C(CNC(=O)c1cccc(F)c1)Nc1nc2ccccc2[nH]1,38.8*,21.7,2.4,63.6*,3.0
N#Cc1cccc(CN[C@H]2[C@H](O)[C@H](O)C[C@@H]2c2ccccc2)c1,-21.5,-9.1,-0.1,-21.6,0.8
COc1ccccc1-c1cc2n(n1)CCN(Cc1ccc3c(c1)OCO3)C2,7.8,5.1,2.4,-1.6,4.9
Cc1cc2ncc3c(n2n1)CCN(c1ccc([N+](=O)[O-])cc1)C3,-237.4,-2.9,-12.1,32.6*,-6.5
O=C(COC(=O)Cn1cnc2ccccc21)Nc1ccc2c(c1)OCCO2,1.6,55.6*,-5.3,-2.8,1.0
COc1ccc(-c2nc(CNS(=O)(=O)c3ccc(OC)cc3)cs2)cc1,-0.3,19.2,3.4,49.3*,-1.7
O=C(NCc1ccccc1F)Nc1ccccc1[N+](=O)[O-],56.5*,25.2,3.5,73.5*,-39.7
O=C(Nc1cnc2ccccc2c1)Nc1ccccc1Cl,nt,nt,3.9,55.0*,3.5
COc1cc(C(=O)[C@@H]2[C@@H]3CCCN3[C@]3(C(=O)Nc4ccc(F)cc43)[C@@]23C(=O)Nc2ccccc23)cc(OC)c1OC,-63.9,-9.3,-6.8,-7.9,-1.9
Cc1ccccc1S(=O)(=O)N1CCC(O)(CN2CCOCC2)C1 (configuration not stated),6.4,1.2,-0.2,3.2,11.6
CCOC(=O)c1cc2c(ccn2C)n1CC(=O)N(Cc1ccc(OC)cc1)c1ccc(F)cc1,-199.7,-21.3,-10.5,6.2,17.0
COCCn1cnc2c1c(=O)n(CC(=O)NCCc1ccc(OC)cc1)c(=O)n2Cc1ccccc1,-5.5,-7.2,-3.1,-3.3,-4.4
Cc1ccnc(Nc2nc(C)c(C(=O)NC3CCCC3)s2)c1,-10.4,2.6,-1.4,31.3*,23.9
COc1ccc(NC(=O)Cn2cc(C(=O)c3ccc(OC)cc3)c(=O)c3cc4c(cc32)OCCO4)cc1,10.2,7.2,5.8,6.2,44.4*
O[C@H]1[C@H](NCc2cccc(C(F)(F)F)c2)[C@@H](c2cncnc2)C[C@H]1O,-14.6,27.5,-5.0,-13.1,61.0*
NS(=O)(=O)c1ccc(CCNC(=O)C(=O)c2c[nH]c3ccccc23)cc1,14.9,35.6*,4.5,9.9,17.0
Cc1ccc(NC(=O)c2ccc3c(=O)n4c(nc3c2)CCCCC4)cc1S(=O)(=O)N1CCOCC1,nt,nt,1.9,36.1*,9.7
Cc1cc(NCCc2ccc(Cl)cc2)n2nc(C)nc2n1,-8.5,-3.2,0.5,-14.4,-47.1
O=C(NCc1ccncc1)c1nc(-c2ccncc2)no1,-0.7,-1.7,-2.7,-5.6,-0.1
O=S(=O)(NC(c1ccccc1)c1ccccc1)c1ccc(-n2cnnn2)cc1,48.8*,17.6,2.9,44.2*,0.5
O=C(CNC(=O)c1cc2ccccc2[nH]1)Nc1ccc2c(c1)OCCO2,25.1,18.1,5.1,50.5*,4.5
O=C(NCc1ccccc1)Nc1cccc2ccccc12,-4.6,19.1,10.2,83.6*,94.7*
O=C(CNC1CCCc2ccccc21)Nc1ccc2c(c1)OC(F)(F)O2 (configuration not stated),17.9,8.8,2.5,8.5,-6.6
O=C(COc1ccc(F)cc1)Nc1onc2c1CCCC2,9.9,9.1,-1.9,0.8,5.5
COc1ccc(NC(=O)c2ccc3c(c2)C2C4CCC(C4)C2C(c2ccccc2)N3)cc1 (configuration not stated),39.0*,0.0,6.0,11.1,-0.3
SMILES,USP30 block,USP28 inh,USP10 inh,USP17 inh,USP8 block
CCN1C/C(=C\c2ccc(C(F)(F)F)cc2)c2nc3ccccc3c(C(=O)O)c2C1,i,-97.7,-12.9,-151.6,-137.1
Cc1c(O)ccc2c(=O)c(-c3cc4ccccc4o3)coc12,8.5,3.5,3.0,2.8,18.7
COc1ccc(Cn2nc(C)cc2NC(=O)c2cccc(F)c2)cc1OC,6.1,7.3,8.9,1.2,-4.5
COc1ccc(-n2nnnc2-c2c[nH]c3c(F)cc(F)cc23)cc1,12.7,16.1,7.6,4.8,30.6*
COc1ccc(C2(C(=O)NC[C@@]34CCC[C@H]3N(C)C(=O)CC4)CC2)cc1,21.9,1.5,0.2,4.7,0.8
O=C(CCc1nnc2n(Cc3ccccc3)c(=O)c3ccccc3n12)NCC1CCCO1 (configuration not stated),30.5*,12.4,-1.0,10.6,0.6
COc1ccc(-c2noc(-c3ccc(N4CCC5(CC4)OCCO5)nc3)n2)cc1,34.0*,9.0,-1.4,14.7,17.3
O=C(COC(=O)C1(c2ccccc2F)CCCC1)Nc1ccc2c(c1)OCO2,37.3*,20.6,16.4,41.0*,43.8*
COc1ccc(CNC(=O)Nc2cccc3ccccc23)cc1,37.7*,24.2,28.4,92.2*,97.3*
COc1ccc(NC(=O)CC(C)CC(=O)Nc2ccc(C(C)C)cc2)c(OC)c1 (configuration not stated),20.3,1.6,-1.2,45.8*,7.9
CCOc1ccccc1NC1c2ccccc2C(=O)N1c1cccnc1 (configuration not stated),-7.9,1.0,-1.5,43.4*,71.0*
CC(C)CC(=O)N1c2ccccc2NC2=C(C(=O)CC(C)(C)C2)C1c1ccco1 (configuration not stated),-42.6,-12.9,-0.4,-19.5,-9.2
Cc1c(Cl)cccc1NC(=O)c1[nH]nc2c1COc1ccccc1-2,-181.7,-53.5,1.7,-31.0,35.4*
O=C(Oc1ccccc1)c1cc(-c2ccccc2)nn1-c1ccccc1,8.8,17.0,10.2,18.9,16.1
COc1ccccc1CNC(=O)c1nnn(-c2ccc(Cl)cc2)n1,34.5*,24.1,6.5,19.1,1.5
O=C1[C@H]2Cc3c([nH]c4ccccc34)CN2C(=O)CN1Cc1ccco1,-18.7,-0.5,-0.6,-1.1,6.5
Cc1cccc(CC(=O)Nc2c(C)nc3ccc(Cl)cn3c2=O)c1,1.8,-5.1,-1.9,nt,-1.1
N#Cc1cccc(C(=O)N2CCCSc3ccccc32)c1,-2.9,-1.9,-4.5,0.1,-0.4
N#Cc1ccc(CC2(Cc3ccc(C#N)cc3)C(=O)N(Cc3ccccn3)C(=O)c3ccccc32)cc1,44.5*,20.1,8.2,15.8,15.7
COc1ccc(-c2cc(C(=O)Nc3cccc(F)c3)c3ccccc3n2)cc1,-239.0,-58.0,-6.1,-55.9,-26.2
CCN(c1ccccc1)S(=O)(=O)c1ccc(OCc2nc3ccccc3s2)cc1,-75.6,-24.2,-10.2,-17.2,-10.8
c1cc(N2CCOCC2)ncc1-c1noc(CN2CCCCCC2)n1,-51.0,-29.7,-7.5,-18.8,-47.8
CCS(=O)(=O)N1Cc2ccccc2CC1C(=O)N=c1sc2ccccc2n1C (configuration not stated),-100.8,7.9,-6.8,0.1,-7.0
Cn1c(=O)c2c(nc3n(CC(O)c4ccccc4)c(-c4ccc(Cl)cc4)cn23)n(C)c1=O (configuration not stated),1.1,-0.1,-0.4,-7.6,-30.4
O=C(NCc1csc(-c2ccccc2)n1)c1cc(F)cc2c1OCOC2,15.0,16.6,3.9,33.0*,1.6
CC(C)N1CC(c2ncn[nH]2)c2cc(C(=O)NC3CCCC3)ccc21 (configuration not stated),7.9,4.3,0.7,6.4,17.6

# Assay outcomes (PubChem BioAssay)
